Assay in all cases: DAPPL (digital affinity profiling via proximity ligation, sequencing); 10 mM Tris-HCl pH 7.5, 50 mM NaCl, 1 mM DTT, 4% glycerol, room temperature, 30 min; GST-TFs on glutathione beads, 16-mer random dsDNA library, 0.1% formaldehyde crosslink after washing; high values mean tight binding
The target of one assay is T1, FEV (Homo sapiens, UniProt Q99581 1-238).
T1 sequence: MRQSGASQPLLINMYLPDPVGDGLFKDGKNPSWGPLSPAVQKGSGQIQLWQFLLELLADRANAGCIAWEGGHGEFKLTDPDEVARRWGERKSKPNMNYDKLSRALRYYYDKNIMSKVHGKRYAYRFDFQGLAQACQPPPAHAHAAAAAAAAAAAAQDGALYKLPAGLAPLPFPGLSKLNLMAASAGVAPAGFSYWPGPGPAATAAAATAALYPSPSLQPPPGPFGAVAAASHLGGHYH
The settings on record: protein: recombinant; tags: N-terminal GST; dsDNA, one strand shown. In a few lines:
(§1)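 Binding signal is each hexamer's read frequency for a factor divided by its frequency in the tag-only sample. The factors were GST-fused human transcription factors from yeast, captured on glutathione beads, DNA-barcoded and pooled with that sample. Pools were incubated with 200 nmole of a random double-stranded 16-mer DNA library in Tris/NaCl/DTT/glycerol buffer at room temperature for 30 min, then washed, crosslinked with 0.1% formaldehyde, proximity-ligated with BsaI/T4 ligase (1 h, 37 °C), PCR-amplified and sequenced on an Illumina NextSeq500.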

The target in another assay is ETV5 (Homo sapiens, UniProt P41161 1-510). Particulars: protein: recombinant; tags: N-terminal GST; dsDNA, one strand shown. An outline of the steps:
as §1

In another assay the target is HSF1 (Homo sapiens, UniProt Q00613 1-529). Particulars: protein: recombinant; tags: N-terminal GST; chain copies: 3; dsDNA, one strand shown. In a few lines:
as §1

For a further assay, the target named is T2, SPIC (Homo sapiens, UniProt Q8N5J4 1-248).
T2 sequence: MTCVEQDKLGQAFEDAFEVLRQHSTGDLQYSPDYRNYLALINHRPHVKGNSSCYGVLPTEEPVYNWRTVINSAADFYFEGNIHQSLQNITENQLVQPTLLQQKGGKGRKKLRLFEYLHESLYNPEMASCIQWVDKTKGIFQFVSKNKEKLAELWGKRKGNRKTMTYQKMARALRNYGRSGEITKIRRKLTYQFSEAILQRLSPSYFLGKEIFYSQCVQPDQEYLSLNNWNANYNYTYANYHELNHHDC
The settings on record: protein: recombinant; tags: N-terminal GST; dsDNA, one strand shown. In a few lines:
as §1

In the next assay the target is ELF4 (Homo sapiens, UniProt Q99607 1-663). Particulars: protein: recombinant; tags: N-terminal GST; dsDNA, one strand shown. An outline of the steps: as §1
A further assay has as its target T3, ELK4 (Homo sapiens, UniProt P28324-2 1-405).
T3 sequence: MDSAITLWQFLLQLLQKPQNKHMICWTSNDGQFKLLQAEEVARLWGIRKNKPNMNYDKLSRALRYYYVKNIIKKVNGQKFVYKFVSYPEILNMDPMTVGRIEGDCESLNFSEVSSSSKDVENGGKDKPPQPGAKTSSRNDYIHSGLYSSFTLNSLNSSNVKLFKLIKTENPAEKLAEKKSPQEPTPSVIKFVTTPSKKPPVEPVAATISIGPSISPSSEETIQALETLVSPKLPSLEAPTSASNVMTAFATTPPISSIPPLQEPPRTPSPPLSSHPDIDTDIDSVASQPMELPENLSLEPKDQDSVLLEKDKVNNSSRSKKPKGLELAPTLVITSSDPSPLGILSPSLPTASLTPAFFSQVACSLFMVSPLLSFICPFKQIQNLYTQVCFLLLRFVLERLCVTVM
Particulars: protein: recombinant; tags: N-terminal GST; dsDNA, one strand shown. An outline of the steps:
as §1

A further assay addresses T4, ETV2 (Homo sapiens, UniProt O00321 1-342).
T4 sequence: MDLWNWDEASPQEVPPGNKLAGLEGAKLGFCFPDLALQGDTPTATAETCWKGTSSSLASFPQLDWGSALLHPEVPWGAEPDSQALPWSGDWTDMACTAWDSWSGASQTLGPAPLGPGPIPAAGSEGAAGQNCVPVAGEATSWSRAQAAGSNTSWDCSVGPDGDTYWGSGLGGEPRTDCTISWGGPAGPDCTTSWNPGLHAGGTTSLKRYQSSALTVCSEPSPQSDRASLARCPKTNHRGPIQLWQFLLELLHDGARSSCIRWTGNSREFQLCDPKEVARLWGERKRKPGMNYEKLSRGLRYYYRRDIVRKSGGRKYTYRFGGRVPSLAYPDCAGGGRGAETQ
Particulars: protein: recombinant; tags: N-terminal GST; dsDNA, one strand shown. An outline of the steps: as §1

For another assay, the target named is T5, ELF3 (Homo sapiens, UniProt P78545 1-371).
T5 sequence: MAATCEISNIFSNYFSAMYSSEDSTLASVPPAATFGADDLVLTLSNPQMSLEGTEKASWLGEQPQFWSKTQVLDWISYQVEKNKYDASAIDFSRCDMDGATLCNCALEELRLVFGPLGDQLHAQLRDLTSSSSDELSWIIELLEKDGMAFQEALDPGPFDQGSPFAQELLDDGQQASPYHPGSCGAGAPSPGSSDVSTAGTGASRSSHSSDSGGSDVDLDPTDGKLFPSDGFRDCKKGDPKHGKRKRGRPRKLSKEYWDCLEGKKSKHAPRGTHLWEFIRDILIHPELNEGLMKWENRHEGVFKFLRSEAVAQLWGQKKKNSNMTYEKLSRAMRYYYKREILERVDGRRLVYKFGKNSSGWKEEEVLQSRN
The settings on record: protein: recombinant; tags: N-terminal GST; dsDNA, one strand shown. An outline of the steps: as §1

Another assay concerns the target CRX (Homo sapiens, UniProt O43186 1-299). The settings on record: protein: recombinant; tags: N-terminal GST; dsDNA, one strand shown. In a few lines: as §1
A further assay addresses ETV1 (Homo sapiens, UniProt P50549 1-477). Particulars: protein: recombinant; tags: N-terminal GST; dsDNA, one strand shown. An outline of the steps:
as §1

Another assay has as its target T6, ERF (Homo sapiens, UniProt P50548 1-548).
T6 sequence: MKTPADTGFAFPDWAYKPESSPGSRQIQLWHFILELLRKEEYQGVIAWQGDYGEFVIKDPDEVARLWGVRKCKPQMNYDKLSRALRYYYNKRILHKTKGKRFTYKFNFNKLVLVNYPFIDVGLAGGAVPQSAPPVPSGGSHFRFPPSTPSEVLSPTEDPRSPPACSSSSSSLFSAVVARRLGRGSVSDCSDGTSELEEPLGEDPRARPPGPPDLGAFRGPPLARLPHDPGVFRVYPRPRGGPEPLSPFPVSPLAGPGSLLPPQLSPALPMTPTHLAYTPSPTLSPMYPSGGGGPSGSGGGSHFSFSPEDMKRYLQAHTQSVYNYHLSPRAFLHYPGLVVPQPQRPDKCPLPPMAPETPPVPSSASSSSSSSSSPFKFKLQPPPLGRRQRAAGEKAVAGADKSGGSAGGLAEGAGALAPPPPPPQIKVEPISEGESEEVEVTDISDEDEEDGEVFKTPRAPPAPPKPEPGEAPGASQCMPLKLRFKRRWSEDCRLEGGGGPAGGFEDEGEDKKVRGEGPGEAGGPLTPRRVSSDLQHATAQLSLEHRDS
The settings on record: protein: recombinant; tags: N-terminal GST; dsDNA, one strand shown. An outline of the steps: as §1

The next assay has as its target T7, ETV3L (Homo sapiens, UniProt Q6ZN32 1-361).
T7 sequence: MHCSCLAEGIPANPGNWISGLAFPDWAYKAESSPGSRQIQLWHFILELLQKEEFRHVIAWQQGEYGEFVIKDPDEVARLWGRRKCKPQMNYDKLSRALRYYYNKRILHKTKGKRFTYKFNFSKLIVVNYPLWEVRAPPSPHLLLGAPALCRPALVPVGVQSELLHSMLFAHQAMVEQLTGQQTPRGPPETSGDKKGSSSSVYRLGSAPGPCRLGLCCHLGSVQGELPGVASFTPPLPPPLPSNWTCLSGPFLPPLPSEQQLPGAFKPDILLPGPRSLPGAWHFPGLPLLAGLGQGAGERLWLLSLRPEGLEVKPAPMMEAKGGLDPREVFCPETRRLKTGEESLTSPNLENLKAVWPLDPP
Particulars: protein: recombinant; tags: N-terminal GST; dsDNA, one strand shown. In a few lines: as §1

The next assay concerns the target T8, ETS2 (Homo sapiens, UniProt P15036 1-469).
T8 sequence: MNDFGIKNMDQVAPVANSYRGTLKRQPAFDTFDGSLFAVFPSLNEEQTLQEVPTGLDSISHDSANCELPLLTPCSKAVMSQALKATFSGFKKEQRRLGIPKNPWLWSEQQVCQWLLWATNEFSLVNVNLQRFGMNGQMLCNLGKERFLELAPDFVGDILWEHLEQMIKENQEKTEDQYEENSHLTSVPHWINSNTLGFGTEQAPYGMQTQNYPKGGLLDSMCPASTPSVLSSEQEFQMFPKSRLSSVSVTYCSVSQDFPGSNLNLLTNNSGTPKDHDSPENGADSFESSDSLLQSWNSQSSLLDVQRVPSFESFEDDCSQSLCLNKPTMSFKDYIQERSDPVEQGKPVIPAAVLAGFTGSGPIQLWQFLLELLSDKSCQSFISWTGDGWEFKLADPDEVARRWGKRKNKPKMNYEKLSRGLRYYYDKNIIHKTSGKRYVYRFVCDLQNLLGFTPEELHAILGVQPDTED
Particulars: protein: recombinant; tags: N-terminal GST; dsDNA, one strand shown. An outline of the steps: as §1

For the next assay, the target named is T9, SPDEF (Homo sapiens, UniProt O95238 1-335).
T9 sequence: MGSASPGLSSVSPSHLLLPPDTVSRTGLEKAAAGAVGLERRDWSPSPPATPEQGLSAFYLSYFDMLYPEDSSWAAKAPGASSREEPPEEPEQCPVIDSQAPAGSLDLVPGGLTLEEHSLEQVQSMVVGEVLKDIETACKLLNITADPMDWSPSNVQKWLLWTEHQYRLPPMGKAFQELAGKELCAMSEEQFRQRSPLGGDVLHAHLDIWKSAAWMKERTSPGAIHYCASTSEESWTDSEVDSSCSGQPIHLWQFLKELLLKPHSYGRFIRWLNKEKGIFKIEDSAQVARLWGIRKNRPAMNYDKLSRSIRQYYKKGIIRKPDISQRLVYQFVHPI
Particulars: protein: recombinant; tags: N-terminal GST; dsDNA, one strand shown. An outline of the steps:
as §1

In another assay the target is T10, ETV7 (Homo sapiens, UniProt Q9Y603 1-341).
T10 sequence: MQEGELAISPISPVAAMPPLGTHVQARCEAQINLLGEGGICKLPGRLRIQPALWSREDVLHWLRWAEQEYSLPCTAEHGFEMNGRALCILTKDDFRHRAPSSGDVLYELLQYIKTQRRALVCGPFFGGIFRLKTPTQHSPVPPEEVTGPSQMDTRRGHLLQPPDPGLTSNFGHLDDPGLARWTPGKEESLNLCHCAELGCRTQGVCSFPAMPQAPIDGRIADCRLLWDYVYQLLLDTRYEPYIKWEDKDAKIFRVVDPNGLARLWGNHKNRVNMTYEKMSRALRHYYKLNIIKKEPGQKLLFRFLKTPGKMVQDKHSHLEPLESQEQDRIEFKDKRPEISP
The settings on record: protein: recombinant; tags: N-terminal GST; dsDNA, one strand shown. An outline of the steps:
as §1

A further assay has as its target T11, ELF5 (Homo sapiens, UniProt Q9UKW6-2 1-255).
T11 sequence: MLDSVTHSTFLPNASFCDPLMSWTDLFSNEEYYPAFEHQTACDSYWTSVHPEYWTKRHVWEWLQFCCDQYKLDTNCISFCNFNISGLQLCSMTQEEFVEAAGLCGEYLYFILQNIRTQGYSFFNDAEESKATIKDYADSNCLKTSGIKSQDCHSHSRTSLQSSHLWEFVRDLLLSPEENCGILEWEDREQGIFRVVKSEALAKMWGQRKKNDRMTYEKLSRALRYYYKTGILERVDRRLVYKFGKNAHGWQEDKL
The settings on record: protein: recombinant; tags: N-terminal GST; dsDNA, one strand shown. In a few lines:
as §1

A further assay concerns the target T12, ETV3 (Homo sapiens, UniProt P41162-2 1-143).
T12 sequence: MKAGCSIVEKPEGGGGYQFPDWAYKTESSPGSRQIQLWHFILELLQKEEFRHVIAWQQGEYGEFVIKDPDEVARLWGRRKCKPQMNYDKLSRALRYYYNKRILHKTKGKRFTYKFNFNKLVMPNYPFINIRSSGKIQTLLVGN
Particulars: protein: recombinant; tags: N-terminal GST; dsDNA, one strand shown. In a few lines:
as §1

Another assay addresses ETV6 (Homo sapiens, UniProt P41212 1-452). Particulars: protein: recombinant; tags: N-terminal GST; dsDNA, one strand shown. In a few lines:
as §1

Chain of ELF4 (Q99607 whole entry): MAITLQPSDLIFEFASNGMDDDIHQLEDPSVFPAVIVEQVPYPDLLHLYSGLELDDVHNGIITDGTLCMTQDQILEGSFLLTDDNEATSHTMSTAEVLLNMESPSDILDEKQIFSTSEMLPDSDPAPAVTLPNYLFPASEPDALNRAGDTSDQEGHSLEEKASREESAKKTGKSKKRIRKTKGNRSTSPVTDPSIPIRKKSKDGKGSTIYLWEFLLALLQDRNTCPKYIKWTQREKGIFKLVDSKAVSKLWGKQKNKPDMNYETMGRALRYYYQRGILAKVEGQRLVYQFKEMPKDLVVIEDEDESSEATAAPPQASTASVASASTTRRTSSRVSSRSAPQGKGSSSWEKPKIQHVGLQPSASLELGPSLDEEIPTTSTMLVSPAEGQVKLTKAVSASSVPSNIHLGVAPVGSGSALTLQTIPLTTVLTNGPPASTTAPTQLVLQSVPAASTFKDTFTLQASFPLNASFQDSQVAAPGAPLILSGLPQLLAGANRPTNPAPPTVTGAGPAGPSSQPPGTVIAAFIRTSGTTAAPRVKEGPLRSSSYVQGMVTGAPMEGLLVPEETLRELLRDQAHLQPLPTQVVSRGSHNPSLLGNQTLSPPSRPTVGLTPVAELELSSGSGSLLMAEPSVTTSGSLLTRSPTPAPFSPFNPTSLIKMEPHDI
Chain of CRX (O43186 whole entry): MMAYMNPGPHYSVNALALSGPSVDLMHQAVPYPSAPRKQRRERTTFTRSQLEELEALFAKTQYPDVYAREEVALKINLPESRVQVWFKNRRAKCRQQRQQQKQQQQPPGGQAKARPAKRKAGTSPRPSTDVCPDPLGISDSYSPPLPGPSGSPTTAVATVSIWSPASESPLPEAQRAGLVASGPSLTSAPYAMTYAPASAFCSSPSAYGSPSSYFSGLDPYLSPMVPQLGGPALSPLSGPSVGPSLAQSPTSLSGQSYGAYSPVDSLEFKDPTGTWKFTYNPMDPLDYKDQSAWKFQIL
Chain of ETV5 (P41161 whole entry): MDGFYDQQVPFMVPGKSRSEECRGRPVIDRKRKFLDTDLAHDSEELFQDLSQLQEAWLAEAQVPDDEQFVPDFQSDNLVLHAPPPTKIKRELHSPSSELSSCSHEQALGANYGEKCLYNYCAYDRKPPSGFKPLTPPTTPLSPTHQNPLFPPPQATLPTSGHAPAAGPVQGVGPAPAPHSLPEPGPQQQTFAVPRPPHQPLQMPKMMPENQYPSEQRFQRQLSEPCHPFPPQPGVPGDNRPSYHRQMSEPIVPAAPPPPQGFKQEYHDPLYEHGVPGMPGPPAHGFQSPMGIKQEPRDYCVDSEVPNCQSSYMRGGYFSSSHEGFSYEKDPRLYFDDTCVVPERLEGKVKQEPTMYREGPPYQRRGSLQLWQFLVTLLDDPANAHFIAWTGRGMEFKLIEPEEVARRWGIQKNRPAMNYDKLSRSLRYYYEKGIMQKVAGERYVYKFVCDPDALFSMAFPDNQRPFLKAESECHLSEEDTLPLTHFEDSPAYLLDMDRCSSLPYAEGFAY
Chain of HSF1 (Q00613 whole entry): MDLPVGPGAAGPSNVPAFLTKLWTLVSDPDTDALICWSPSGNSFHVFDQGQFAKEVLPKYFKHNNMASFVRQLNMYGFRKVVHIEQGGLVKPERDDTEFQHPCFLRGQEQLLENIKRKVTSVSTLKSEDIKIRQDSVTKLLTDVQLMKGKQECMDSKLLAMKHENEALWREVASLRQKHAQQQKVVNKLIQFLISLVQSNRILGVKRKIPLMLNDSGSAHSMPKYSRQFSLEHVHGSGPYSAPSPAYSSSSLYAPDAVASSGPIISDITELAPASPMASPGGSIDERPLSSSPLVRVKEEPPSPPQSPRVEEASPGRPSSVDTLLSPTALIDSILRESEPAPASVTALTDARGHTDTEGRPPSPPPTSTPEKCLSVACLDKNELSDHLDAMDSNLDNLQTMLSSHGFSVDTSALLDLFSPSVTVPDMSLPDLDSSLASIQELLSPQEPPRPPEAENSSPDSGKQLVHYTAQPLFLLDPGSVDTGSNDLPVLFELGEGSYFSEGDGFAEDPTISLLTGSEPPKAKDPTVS
Chain of ETV6 (P41212 whole entry): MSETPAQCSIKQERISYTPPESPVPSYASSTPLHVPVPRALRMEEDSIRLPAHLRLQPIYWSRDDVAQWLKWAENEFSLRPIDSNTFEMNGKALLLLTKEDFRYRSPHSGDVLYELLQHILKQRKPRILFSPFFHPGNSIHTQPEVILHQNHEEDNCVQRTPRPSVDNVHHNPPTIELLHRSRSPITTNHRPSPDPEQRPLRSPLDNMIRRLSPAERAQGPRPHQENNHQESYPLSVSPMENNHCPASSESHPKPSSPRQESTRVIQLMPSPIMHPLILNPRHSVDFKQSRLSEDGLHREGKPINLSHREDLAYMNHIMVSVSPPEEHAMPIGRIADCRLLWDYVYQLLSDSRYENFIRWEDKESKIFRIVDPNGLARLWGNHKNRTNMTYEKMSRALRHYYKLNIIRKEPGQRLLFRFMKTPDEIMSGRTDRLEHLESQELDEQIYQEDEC
Chain of ETV1 (P50549 whole entry): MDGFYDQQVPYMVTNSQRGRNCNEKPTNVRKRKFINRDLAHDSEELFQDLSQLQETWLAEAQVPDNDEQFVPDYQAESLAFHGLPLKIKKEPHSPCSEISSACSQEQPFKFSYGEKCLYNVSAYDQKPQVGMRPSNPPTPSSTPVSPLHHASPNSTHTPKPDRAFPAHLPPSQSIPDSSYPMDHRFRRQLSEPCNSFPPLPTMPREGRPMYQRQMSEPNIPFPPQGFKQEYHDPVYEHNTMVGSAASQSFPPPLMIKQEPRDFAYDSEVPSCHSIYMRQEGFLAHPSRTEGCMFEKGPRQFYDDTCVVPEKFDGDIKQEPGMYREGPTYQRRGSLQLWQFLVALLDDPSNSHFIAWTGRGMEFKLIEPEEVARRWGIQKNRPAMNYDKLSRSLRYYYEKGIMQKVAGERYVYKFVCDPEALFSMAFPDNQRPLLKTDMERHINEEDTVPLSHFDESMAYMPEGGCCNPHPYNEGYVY

ATGACG: the binding signal was 1.32 fold enrichment (6-mer frequency, TF over GST control) with FEV; 1.4 fold enrichment (6-mer frequency, TF over GST control) with ETV5; 1.13 fold enrichment (6-mer frequency, TF over GST control) with HSF1; 1.18 fold enrichment (6-mer frequency, TF over GST control) in the assay with SPIC; 1.39 fold enrichment (6-mer frequency, TF over GST control) in the assay with ELF4; 1.47 fold enrichment (6-mer frequency, TF over GST control) with ELK4. The binding signal with ETV2 was 1.25 fold enrichment (6-mer frequency, TF over GST control); with ELF3 it was 1.3 fold enrichment (6-mer frequency, TF over GST control); in the assay with CRX, 1.11 fold enrichment (6-mer frequency, TF over GST control); with ETV1, 1.3 fold enrichment (6-mer frequency, TF over GST control); with ERF it was 1.39 fold enrichment (6-mer frequency, TF over GST control); with ETV3L it was 1.34 fold enrichment (6-mer frequency, TF over GST control). The binding signal was 1.26 fold enrichment (6-mer frequency, TF over GST control) in the assay with ETS2; 1.45 fold enrichment (6-mer frequency, TF over GST control) in the assay with SPDEF; 1.16 fold enrichment (6-mer frequency, TF over GST control) with ETV7; 1.44 fold enrichment (6-mer frequency, TF over GST control) in the assay with ELF5; 1.2 fold enrichment (6-mer frequency, TF over GST control) with ETV3; 1.28 fold enrichment (6-mer frequency, TF over GST control) with ETV6.

(Values after publication PMC7862700, “An all-to-all approach to the identification of sequence-specific readers for epigenetic DNA modifications on cytosine”.)
